We go through 40 compounds from PubChem BioAssay (NCI).

“And” between values parts separate entries of the source, which are not always exact repeats. Equal entries are not always repeated. Compounds without any hit were thinned out: in the full panel of roughly 83,000, 20% have a hit.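 Plates (96-well) were seeded with cells, treated with compound at one concentration, and incubated for 48 hours before percent growth was determined.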 A structure can be active in one record and inactive in another. The source made the active and inactive calls. The calls were made as follows: active = growth percent below 10; inactive = the rest.

This assay concerns HL-60(TB) leukemia. The assay is described as follows: NCI-60 one-dose screen, 48 h (100 = growth as untreated, 0 = no growth, -100 = all killed). The note with it: 10 µM unless noted.
Consider `COC(=O)/C(CCC=C(C)C)=C1\[C@@H](OC(C)=O)C[C@@]2(C)[C@H]1C[C@@H](O)[C@H]1[C@@]3(C)CC[C@H](NCCCNCCCCNCCCN)[C@@H](C)[C@@H]3CC[C@@]12C`, for which the growth was 37.2% (inactive).

With `COC(=O)[C@]12CC[C@@H](C)[C@H](C)[C@@H]1C1=CC[C@@H]3[C@@]4(C)C(C=O)=C[C@@](C)(COC(C)=O)[C@@H]4[C@H](O)C[C@@]3(C)[C@]1(C)CC2`, the growth is -24.7% (active). Take `CN(C)c1ccc2nc3ccc(=O)cc-3sc2c1`: the growth was -21.3% (active) and -7.59% (active). On to `CCOC(=O)c1cn2ncnc(Oc3ccc(NC(=O)NC4CCCCC4)c(Cl)c3)c2c1C`, for which the growth is 70.9% (inactive).

Turning to `O=C1c2cc3c(cc2-c2c1c1ccc(Cl)cc1c(=O)n2CCCNCCO)OCO3`, the growth was -64% (active). `COc1cccc2cc(-c3nc(C4CCC(C(=O)O)CC4)n4ncnc(N)c34)[nH]c12` (stereo not given): the growth was 33.3% (inactive).

Take `CCOC(=O)N1CCN(CCCCl)CC1`: the growth was 85.6% (inactive).

As to `CN(C)CCOC1(Cc2ccc(Cl)cc2Cl)CCC(C(C)(C)C)CC1` (stereo not given), the growth was 43.9% (inactive) and 9.21% (active). On to `CC(=O)NCC(=O)N1[C@@H]2CC[C@H]1c1ccc(Nc3ncc(C(F)(F)F)c(NC4CCC4)n3)cc12`, for which the growth was 11.8% [2.5 µM] (inactive). The figure for `CN(C)CCN1CCN(c2ncccc2C2Nc3ccccc3-n3cccc32)CC1` (stereo not given) is 98.7% (inactive).

Consider `Clc1cc(Cl)cc(-c2ccc(-c3ccc(/C=N/NC4=NCCN4)cc3)s2)c1`, for which the growth is 19.6% (inactive).

Consider `COc1ccc(-c2nc(-c3ccccn3)c(-c3ccccn3)n2CC(C)C)cc1OC1CCCC1`, for which the growth was -43.5% (active). The figure for `COc1ccc2nc3ccc(OC)cc3c(SCCCN)c2c1` is 50.2% (inactive). The figure for `CC(C)c1cc(N=O)cc(C(C)C)c1O` is 93% (inactive); for `COC(=O)[C@]12CC[C@@H](C)[C@H](C)[C@@H]1C1=CC[C@@H]3[C@@]4(C)CC(=O)[C@H](OC(=O)c5ccco5)[C@@]5(C)COC(=C45)C[C@@]3(C)[C@]1(C)CC2` it is 24.6% (inactive); for `COC(=O)/C(=C\c1c(-c2ccccc2)[nH]c2ccccc12)S(C)(=O)=O` it is 1.54% (active). In the case of `N#Cc1c(N)nc2c(C#N)c(NC(=O)c3ccccc3)nn2c1-c1ccccc1`, the growth is 93% (inactive).

For the compound `CCOC(=O)c1ccc2[nH]c(O)c(C(=Nc3ccc(N(C)C(=O)CN4CCN(C)CC4)cc3)c3ccccc3)c2c1`, the growth is -52.6% (active). The figure for `COC(=O)[C@H]1[C@H]2C[C@@H]3c4[nH]c5cc(OC)ccc5c4CCN3C[C@H]2C[C@@H](OC(=O)/C=C/c2cc(OC)c(OC)c(OC)c2)[C@@H]1OC` is -40.1% (active). The figure for `Cc1ccc(NCSc2ccc(Cl)cc2)cc1` is 3% (active) and 22.5% (inactive); for `Cc1oc2ncnc(Nc3ccccc3)c2c1C(=O)NCCO` it is 64.9% (inactive); for `O=S(=O)(Nc1ccc(Cl)cc1)c1ccc(-c2cnc(C3CC3)o2)cc1` it is -36.7% (active). Consider `CN1CCN(C2=Nc3ccccc3Oc3ccc(Cl)cc32)CC1`, for which the growth was 91.8% (inactive). The figure for `COc1ccc(-c2cc(-c3ccc(Cl)cc3)c(C#N)c(=O)n2CCCCC(=O)Nc2ccccc2N)cc1` is 3.34% (active); for `CC(=O)Nc1ccc(S(=O)(=O)Cl)cc1` it is 103% (inactive); for `O=C(O)c1ccc(Br)nc1` it is 94.4% (inactive). Turning to `O=P(O)(O)OC1C(OP(=O)(O)O)C(OP(=O)(O)O)C(OP(=O)(O)O)C(OP(=O)(O)O)C1OP(=O)(O)O.[Cu+2]` (stereo not given), the growth is 92.6% (inactive). The figure for `COc1ccc2[nH]cc(/C=C3\C(=O)Nc4ccccc43)c2c1` is -31.7% (active); for `Oc1c(CN2CCCCC2)ccc2cccnc12` it is 58.3% (inactive) and 18.2% (inactive); for `Cc1c(C(N)=O)sc2ncn(CC(=O)NN=C3CCCCC3)c(=O)c12` it is 123% (inactive).

Turning to `COC(=O)[C@]12CC[C@@H](C)[C@H](C)[C@@H]1C1=CC[C@@H]3[C@@]4(C)C/C(=N\O)[C@H](O)[C@@]5(C)COC(=C45)C[C@@]3(C)[C@]1(C)CC2`, the growth is -59.8% (active).

Regarding `CC(=O)OC[C@]12CCC(C)(C)C[C@H]1[C@@]1(O)[C@H](O)C[C@@H]3[C@@]4(C)CCCNC(C)(C)[C@@H]4CC[C@@]3(C)[C@]1(C)CC2`, the growth was 105% (inactive).

Regarding `CCOC(=O)N/N=C/c1ccc(OC)c(OC)c1`, the growth was 108% (inactive). With `O=S(=O)(NCCCNc1nccc(-c2c(-c3ccc(F)c(O)c3)nc3occn23)n1)c1ccccc1` the figure was 84.3% (inactive).

On to `CCCC(=O)Oc1ccc(/C(=C(\C)c2ccc(Cl)cc2)c2ccc(OCCN(CC)CC)cc2)cc1`, for which the growth was -49.1% (active).

Turning to `COc1ccc2c(O)c(/C=C3\N=Nc4ccccc43)oc2c1C[C@@H]1CCNC[C@H]1F`, the growth was 61% (inactive). On to `COc1cc(C(=O)c2ccccc2C(=O)O)c(OC)c2c1CCCC2`, for which the growth was 36.8% (inactive) and 97.1% (inactive).

Regarding `Cc1cccc(C)c1NC(=O)CN(CC(C)C)CC(O)COc1ccccc1` (stereo not given), the growth was 98% (inactive). The figure for `Cc1ccc(S(=O)(=O)Nc2ccc3cc([N+](=O)[O-])ccc3c2[N+](=O)[O-])cc1` is 83.3% (inactive) and 31% (inactive). With `O=C(NO)c1ccc(-n2nc(-c3ccccc3)c3ccccc32)cc1` the figure was 62.4% (inactive).
